Test [1] in a line: qHTS assay to identify small molecule antagonists of the glucocorticoid receptor (GR) signaling pathway - cell viability counter screen (AID 720693). Further: nearly all actives have a fitted effect of over 55% in size.
Test [2] in a line: qHTS assay for identifying genotoxic compounds that show differential cytotoxicity against isogenic chicken DT40 cell lines with known DNA damage response pathways - wild type cell line (AID 743012). Further: nearly all actives have a fitted effect of over 60% in size. Further: potency means the concentration at half of the fitted maximal effect. An outline of the steps: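 300 wt DT40 cells/well; cpd (DMSO) pintool-transferred after ~0.5 h at 37 C/5% CO2; 40 h incubation; CellTiter-Glo added, 30 min RT; luminescence read.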

A short description of test [3]: qHTS assay for identifying genotoxic compounds that show differential cytotoxicity against isogenic chicken DT40 cell lines with known DNA damage response pathways - Rev3 mutant cell line (AID 743014). Further: nearly all actives have a fitted effect of over 55% in size.
Test [4] can be described thus: qHTS assay to identify small molecule antagonists of the androgen receptor (AR) signaling pathway - cell viability counter screen (AID 743033; further: nearly all actives have a fitted effect of over 45% in size).
Test [5] can be described thus: qHTS assay to identify small molecule antagonists of the androgen receptor (AR) signaling pathway using the MDA cell line - cell viability counter screen (AID 743041; further: nearly all actives have a fitted effect of over 45% in size). The essentials: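 Compound exposure lasted 16 h at 37C in MDA-kb2 AR-luc cells stimulated with R1881. Protease-based CellTiter-Fluor reagent was applied for the final 30 min and fluorescence measured.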

Test [6] in a line: qHTS assay for identifying genotoxic compounds that show differential cytotoxicity against isogenic chicken DT40 cell lines with known DNA damage response pathways - Rad54/Ku70 mutant cell line (AID 743015). Further: nearly all actives have a fitted effect of over 60% in size.
Test [7] concerns the target Androgen receptor (Homo sapiens) (UniProt P10275). Description: qHTS assay to identify small molecule antagonists of the androgen receptor (AR) signaling pathway (AID 743035; active means well fitted inhibition curve with a large enough effect in the signal ratio in the repeat runs, not every such curve was filed as active; the % refers to the signal ratio). An outline of the steps:
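In this cell-based reporter screen, compounds were tested in concentration series against R1881-activated HEK293 cells expressing beta-lactamase under UAS control; after 16 h at 37C, FRET substrate was added and fluorescence read 2 h later.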

Test [8] shares this target. The test can be described thus: qHTS assay to identify small molecule agonists of the androgen receptor (AR) signaling pathway (AID 743036; active means well fitted activation curve with a large enough effect in the signal ratio in the repeat runs, with a control signal flat, not every such curve was filed as active; the % refers to the signal ratio). An outline of the steps: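 Screening used 2,000 AR-bla HEK293 cells per well, treated 16 h at 37C with test compounds in DMSO alongside positive and DMSO-only controls; beta-lactamase activity was then read by LiveBLAzer B/G FRET fluorescence after 2 h at room temperature.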

Test [9] shares this target. Description: qHTS assay to identify small molecule agonists of the androgen receptor (AR) signaling pathway using the MDA cell line (AID 743040; further: nearly all actives have a fitted effect of over 20% in size; further: potency means the concentration at half of the fitted maximal effect). The essentials: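 Testing was done with the MDA-kb2 AR-luc line, a human breast carcinoma stably transfected with MMTV-luciferase containing AR and GR response elements. Cells were exposed 16 h at 37C before ONE-Glo luminescence detection.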

Test [10] shares this target. The test can be described thus: qHTS assay to identify small molecule antagonists of the androgen receptor (AR) signaling pathway using the MDA cell line (AID 743042; further: nearly all actives have a fitted effect of over 55% in size). An outline of the steps:
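MDA-kb2 breast carcinoma cells carrying MMTV-luciferase (AR/GR responsive) were co-treated with compounds and the agonist R1881 for 16 h at 37C. Inhibition read as ONE-Glo luminescence; CellTiter-Fluor fluorescence measured in parallel for cytotoxicity.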

Unmarked numbers belong to inactive results. Records with an inconclusive call do not appear. Activity calls are given as the source filed them. Unless noted, the call rests on the fitted dose curve; in most records, active means well fitted curve in the direction sought with a large enough effect in the repeat runs; inconclusive means weak or mixed curves; inactive means no such curve, though single readings can be large; an effect the other way counts as inactive or inconclusive.

This is an account of results in PubChem BioAssay (Tox21).
On the % scale 0 is the no-effect control and ±100 the full control effect.

Chain of Androgen receptor (Homo sapiens) (P10275 whole entry, looked up): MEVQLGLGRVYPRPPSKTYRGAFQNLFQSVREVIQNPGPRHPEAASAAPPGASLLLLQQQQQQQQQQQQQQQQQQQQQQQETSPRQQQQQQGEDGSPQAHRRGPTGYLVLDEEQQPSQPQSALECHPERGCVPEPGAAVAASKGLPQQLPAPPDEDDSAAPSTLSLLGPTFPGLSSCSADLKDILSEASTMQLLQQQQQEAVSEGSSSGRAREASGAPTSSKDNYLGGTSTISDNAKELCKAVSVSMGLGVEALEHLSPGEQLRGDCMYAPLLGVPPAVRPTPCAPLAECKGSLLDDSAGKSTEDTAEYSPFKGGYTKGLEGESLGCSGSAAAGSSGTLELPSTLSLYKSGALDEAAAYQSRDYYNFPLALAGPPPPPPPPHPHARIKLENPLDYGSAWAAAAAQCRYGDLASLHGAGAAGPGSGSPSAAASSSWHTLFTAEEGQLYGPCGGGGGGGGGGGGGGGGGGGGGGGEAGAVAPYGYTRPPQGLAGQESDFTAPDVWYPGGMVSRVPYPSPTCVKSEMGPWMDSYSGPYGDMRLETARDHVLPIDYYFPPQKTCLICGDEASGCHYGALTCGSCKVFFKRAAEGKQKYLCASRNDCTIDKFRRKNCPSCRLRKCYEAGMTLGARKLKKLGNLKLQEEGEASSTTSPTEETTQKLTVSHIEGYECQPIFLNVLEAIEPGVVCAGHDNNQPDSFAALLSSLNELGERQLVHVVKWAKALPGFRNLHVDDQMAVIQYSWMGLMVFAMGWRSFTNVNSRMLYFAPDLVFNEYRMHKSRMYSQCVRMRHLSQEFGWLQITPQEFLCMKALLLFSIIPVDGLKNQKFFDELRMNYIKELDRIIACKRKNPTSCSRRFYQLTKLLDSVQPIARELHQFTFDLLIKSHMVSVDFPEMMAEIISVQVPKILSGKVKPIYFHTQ

Turning to `CCCCc1ccc(N)cc1`, the compound was called inactive in test [1] and in test [4]. Moreover, the Potency result in test [2], in test [3] and in [5] was “inactive” in each case.

Turning to `COC[C@H](c1ccc(C(F)(F)F)cc1)N1CCN(C2(C)CCN(C(=O)c3c(C)ncnc3C)CC2)C[C@H]1C`, the compound was classed as inactive in test [1] and in test [4]. The Potency in test [2] was 29.8 µM (active). For the same compound, the Potency entry in test [6] and in test [5] was “inactive” each time.

Regarding `O=C(O)c1ccc[n+]([O-])c1`, the result in test [1], in test [4], in test [8] and in test [10] was inactive. Moreover, the Potency entry in test [2], in test [6], in test [7], in test [9] and in test [5] was “inactive” each time.

Turning to `CSc1ccc(C=O)cc1`, the outcome in test [1] and in test [4] was inactive. The Potency entry in test [2], in [3] and in [5] was “inactive” in each case.

For the compound `CNc1ncnc2nc[nH]c12`, the outcome in test [1] and in test [4] was inactive. For the same compound, the Potency entry in test [2], in [6] and in test [5] was “inactive” throughout.

As for `CCCCCN(CCCCC)C(=O)C(CCC(=O)O)NC(=O)c1ccc(Cl)c(Cl)c1` (configuration not stated), the call in test [1], in [4], in test [8] and in [10] was inactive. The Potency result in test [2], in [6], in test [9] and in [5] was “inactive” throughout.

As to `CN(C)C(=O)Nc1ccccc1`, the compound was called inactive in test [1] and in [4]. For the same compound, the Potency entry in [2], in test [6] and in test [5] was “inactive” throughout.

As for `NC(=S)Nc1cccc2ccccc12`, the viability change, negative = cytotoxic was -9.87% [at 7.04 µM] in test [1] and -0.0936% [at 8.47 µM] in test [5]. The activity change, negative = cytotoxicity in test [2] is 28.7% [at 8.52 µM]; in [4] it was 0.303% [at 7.04 µM]. In test [3], the activity, negative = cytotoxicity was -8.62% [at 8.53 µM].

Regarding `Fc1ccccc1-c1ccccc1`, the call in test [1] and in [4] was inactive. Further, the Potency entry in [2], in [6] and in test [5] was “inactive” each time.

With `Cc1nccn1CC1CCc2c(c3ccccc3n2C)C1=O` (configuration not stated), the call in test [1] and in test [4] was inactive. For the same compound, the Potency result in [2], in test [6] and in [5] was “inactive” each time.

With `CC(C)CCCC(C)CCCC(C)CCCCC(C)CCCC(C)CCCC(C)C` (configuration not stated), the compound was classed as inactive in [1] and in test [4]. Besides, the Potency result in test [2], in [6] and in test [5] was “inactive” in each case.

`CN(C)CCOC(c1ccc(Cl)cc1)c1ccccn1` (configuration not stated): the result in [1] and in [4] was inactive. Also, the Potency entry in [2], in test [3] and in test [5] was “inactive” in each case.

Regarding `CC(C)c1ccc2oc3nc(N)c(C(=O)O)cc3c(=O)c2c1`, the result in test [1] and in test [10] was inactive. In addition, the Potency entry in [2], in test [3], in [7] and in test [5] was “inactive” each time. For the same compound, in test [9], the Potency is 11.9 µM (active).

For `NCCNC(=O)c1ccc(Cl)cn1`, the outcome in test [1] and in test [4] was inactive. In addition, the Potency result in test [2], in [6] and in [5] was “inactive” each time.

Regarding `CCCC(C)CO` (configuration not stated), the compound was called inactive in [1], in test [8] and in test [10]. Moreover, the Potency entry in test [2], in test [3], in [7] and in test [5] was “inactive” in each case.

On to `O=[N+]([O-])c1ccc(Oc2ccc([N+](=O)[O-])cc2)cc1`, for which the compound was classed as inactive in test [1] and in test [4]. In addition, the Potency entry in test [2], in [6] and in [5] was “inactive” throughout.

Regarding `C=C(C)[C@@H]1CCC2=CC(=O)C[C@@H](C)[C@]2(C)C1`, the outcome in test [1] and in [4] was inactive. Besides, the Potency entry in test [2], in test [6] and in test [5] was “inactive” each time.

`OCc1ccccn1`: the outcome in test [1] and in test [4] was inactive. The Potency result in test [2], in [6] and in test [5] was “inactive” in each case.

As for `CCCCCCCCCCCCCCC`, the result in [1] and in [4] was inactive. Besides, the Potency result in [2], in test [6] and in [5] was “inactive” throughout.

For the compound `COc1cc(CCC(C)=O)ccc1O`, the result in [1] and in test [10] was inactive. The Potency result in test [2], in test [3], in test [9] and in test [5] was “inactive” each time.
